# DT40 TDP1 CPT – qHTS for Inhibitors of human tyrosyl-DNA phosphodiesterase 1 (TDP1): qHTS in cells in presence of CPT; chicken DT40 Tdp1-/-;hTDP1 cells + 20 nM CPT, ATP luminescence, 48 h; Potency, µM (titrated, usually from 46.2 µM), without a hit: at the top dose activity change, negative = growth inhibition, most hits filed as inhibitors; actives 12% (n = 420,000); AID 686979, 2013; also: potency is read from the fitted curve at half-maximal effect; nearly all actives have a fitted effect of over 55% in size
#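 Chicken DT40 Tdp1-/- cells stably complemented with human TDP1 were seeded at 400 cells/well in medium containing 20 nM camptothecin, exposed to pin-transferred compounds, and grown at 37 °C for at least 48 hr. Viability was read as ATP luminescence.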
# HT1080NT lethal – qHTS for induction of synthetic lethality in tumor cells producing 2HG: qHTS for the HT-1080-NT fibrosarcoma cell line; HT-1080-NT fibrosarcoma viability, CellTiter-Glo ATP luminescence, 48 h; Potency, µM (series often up to 46.1 µM), without a hit: at the highest dose activity, negative = less viability, most hits filed as cytotoxic; actives 1.6% (n = 360,000); AID 686970, 2013;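 also: NT is the 2HG producing partner of a matched IDH1 knockdown line; potency is read from the fitted curve at half-maximal effect; 0% = DMSO-treated cells and -100% = media-only wells without cells; nearly all actives have a fitted effect of over 55% in size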
#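 Viability by CellTiter-Glo luminescence after 48 h compound exposure at 37C of HT-1080-NT cells (750/well, RPMI, 5% FBS). % activity scaled between DMSO wells and medium-only wells, then curve-fitted and categorized by curve class.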
# HT1080 IDH1KD tx – qHTS for induction of synthetic lethality in tumor cells producing 2HG: qHTS for the HT-1080-IDH1KD cell line | HT-1080 IDH1 knockdown viability, ATP luminescence, 48 h | AID 686971, 2013 | actives 2% (n = 360,000) | Potency, µM (doses to about 46.1 µM), for inactives: at the highest dose activity, negative = toxicity, usual class: cytotoxic;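 also: potency is read from the fitted curve at half-maximal effect; 0% = DMSO wells and -100% = cell-free medium wells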
#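 IDH1KD HT-1080 cells, 750/well, RPMI + 5% FBS; compound pinned after 2 h settling; 48 h, 37 °C; CellTiter-Glo luminescence; % activity normalised to DMSO and no-cell wells; curves fitted, classed by r2 and efficacy.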
# IL-1B inflam inh – qHTS for Inhibitors of Inflammasome Signaling: IL-1-beta AlphaLISA Primary Screen; AID 743279, 2014; actives 4.7% (n = 360,000); THP-1 LPS/ATP IL-1B secretion, AlphaLISA, 16 h; stronger effect = lower value; activity change, % at 57.5 µM; in the data active = activity change below about -50%; inconclusive = mostly about -30% to -49%
#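 THP-1 cells pretreated 1 hr with compounds (up to 57.5 uM final), then stimulated with LPS (250 ng/mL final) plus ATP (1.25 mM final); secreted IL-1B measured by AlphaLISA after 16 hr, decreased signal indicating inhibition.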
# DT40 TDP1 no CPT – qHTS for Inhibitors of human tyrosyl-DNA phosphodiesterase 1 (TDP1): qHTS in cells in absence of CPT. DT40 Tdp1-/- hTDP1 cells, no CPT, ATP luminescence, 48 h. actives 15% (n = 420,000). Potency, µM (titrated, usually from 46.2 µM), for the others: at the top dose activity change, negative = growth inhibition, usual class: inhibitors; also: potency is read from the fitted curve at half-maximal effect; nearly all actives have a fitted effect of over 55% in size
#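 Luminescent ATP content (CellTiter-Glo) served as the growth readout. Knockout chicken DT40 cells expressing human TDP1 were exposed to compounds without camptothecin for a minimum 48 hr at 37 °C.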
# * = called active by the depositor; u = inconclusive; x = no result given; ! = not confirmed by another sample; [ ] = dose if it differs, or a comment. Hits are enriched below; roughly 19% of the tested compounds scored in any of these assays. Unless noted, calls follow the shape of the dose curve; as a rule, active = well fitted curve in the direction sought with a large enough effect; inconclusive = small, poorly fitted or top-dose-only effect, or another doubt; inactive = no such curve, though single readings can be large; an effect the other way counts as inactive or inconclusive. Unless noted, % is scaled to controls: 0 for no effect and ±100 for the full control effect.
SMILES,DT40 TDP1 CPT,HT1080NT lethal,HT1080 IDH1KD tx,IL-1B inflam inh,DT40 TDP1 no CPT
N=c1ccn2c(n1)OCC1C2O[C@@H](O)[C@H]1O (stereo not given in full),0.13µM*,x,x,x,0.15µM*
Cn1ncc([N+](=O)[O-])c1C(=O)Nc1nc2ccccc2n1CCN1CCCCC1,-20%,3%,5%,u,u
CCN(CC)c1cc(C)c2cc(NC(=O)CNC(C)=O)ccc2n1,32%,-5%,-3%,-4,-12%
COc1cc2cnc(-c3ccccc3)c(C(=O)c3ccc(OCc4ccccc4)cc3)c2cc1OC,u,1%,-3%,-22,u
CSc1nc(C(=O)N2CCc3c(cnc(C)c3CNC(=O)c3ccc4c(c3)OCO4)C2)cs1,0.13µM*,x,x,x,0.16µM*
COC(=O)c1cc(OC)c(OC)cc1NC(=O)c1ccc(C)o1,15µM*,14%,0%,-29,18µM*
Cc1cc(Br)cn2c(Cc3cccc(F)c3)c(-c3ccc(C#N)cc3)nc12,18µM*,-14%,-22%,0,u
CN1C(=O)Cc2cc(S(=O)(=O)CCC(=O)Nc3ccc(Cl)cc3)ccc21,-27%,x,x,x,2%
O=C(c1nc2ccccn2c1CNCCCn1cccn1)N1CCCC1,10%,-5%,7%,15,-17%
COc1ccccc1C(=O)C1CCCN(Cc2cccc3nccnc23)C1 (stereo not given),-23%,-3%,-7%,31,-27%
O=C(Nc1ccccc1)c1nc[nH]c1C(=O)Nc1ccccc1F,u,11%,5%,5,12µM*
Cc1ccc(C2CC(=O)c3cnc(N4CCN(c5ccccc5)CC4)nc3C2)cc1 (stereo not given),u,8%,13%,12,16µM*
CCC(C)[C@H]1CN=C(N)N1CCc1cccc2ccccc12 (stereo not given in full),1.8µM*,u,-16%,u,2.1µM*
CC(=O)N1CCc2cc(S(=O)(=O)CCC(=O)N3CCN(c4cc(C)ccc4C)CC3)ccc21,u,21%,4%,-14,21µM*
CCOc1ccc(CNC(=O)c2cc3cc(S(=O)(=O)N4CCCCC4)ccc3n2C)cc1,18µM*,x,x,x,16µM*
CC1(C)Cc2c(sc3ncnc(NNC(=S)NCc4ccccc4)c23)CO1,u,u,1.8µM*,85,23µM*
O=C(O)c1cc(O)c2c(c1)[C@@H]([C@H]1c3cc(C(=O)O)cc(O)c3C(=O)c3c(O[C@@H]4O[C@H](CO)[C@@H](O)[C@H](O)[C@H]4O)cccc31)c1cccc(O[C@@H]3O[C@H](CO)[C@@H](O)[C@H](O)[C@H]3O)c1C2=O,6.5µM*,-23%,-25%,18,u
COc1ccc(Nc2nc(-c3ccccc3O)nc3ccccc23)cc1,u,u,u,x,18µM*
COc1ccc(S(=O)(=O)c2nnn(-c3ccc(C(C)C)cc3)c2C)cc1,15µM*,x,x,x,15µM*
O=C(NCCN1CCOCC1)c1ccc(NS(=O)(=O)c2cccc([N+](=O)[O-])c2)cc1,-2%,0%,-2%,2,17%
Cc1occc1C(=O)N1CCCC(CCC(=O)NCc2ccc(F)c(F)c2)C1 (stereo not given),u,-9%,21%,5,21µM*
O=C(NCc1ccc(Cl)cc1)C1CCCN(c2ncnc3c2nc2n3CCCCC2)C1 (stereo not given),u,7%,-1%,13,u
COC(=O)c1ccc2c(=O)n(CCN3CCOCC3)c(SCC(=O)Nc3ccc(C)cc3)nc2c1,-21%,-2%,-1%,5,-16%
Cc1ccc(Cn2c(SCC(=O)C(C)(C)C)nc3ccsc3c2=O)cc1,21µM*,x,x,x,15µM*
CCC(C)(C)n1nnnc1C(c1cc2cc(C)cc(C)c2[nH]c1=O)N1CCN(Cc2ccc3c(c2)OCO3)CC1 (stereo not given),-70%,-2%,-12%,-10,u
SMILES,DT40 TDP1 CPT,HT1080NT lethal,HT1080 IDH1KD tx,IL-1B inflam inh,DT40 TDP1 no CPT
Cn1c(=O)c2cc(NC(=O)NCc3ccc(Cl)cc3Cl)ccc2n1Cc1ccccc1,u,-1%,-5%,-60*,u
COc1ccc(CC(=O)NCCc2csc3nc(-c4ccccc4F)nn23)cc1,u,x,x,x,-20%
CCC(c1nnnn1-c1ccc2c(c1)OCCO2)N1CCN(CC)CC1 (stereo not given),8%,13%,11%,6,-22%
CSCc1c(C(=O)Nc2ccc(N3CCOCC3)cc2)oc2ccccc12,-18%,0%,-4%,1,-24%
COc1ccc(S(=O)(=O)N2CCCCC2)cc1NC(=O)CCNC(=O)c1ccco1,-14%,-3%,1%,7,-11%
O=C(Nc1cccc([N+](=O)[O-])c1)C1C2CC/C=C\CCC21 (stereo not given),-28%,-1%,-11%,-5,18µM*
COc1cccc(N/C=C/C(=O)c2ccc(C)cc2)c1,24%,-19%,-23%,-4,2%
O=C(NCc1cccc(Br)c1)C1CC(c2cc(C(F)(F)F)cc(C(F)(F)F)c2)=NO1 (stereo not given),-33%,11%,14%,17,-7%
O=C(O)c1n[nH]c2c1CC(C1CCCCC1)CC2 (stereo not given),-23%,-18%,0%,-10,-9%
CC(=O)c1ccc(C(=O)Nc2nnc(-c3ccc(Cl)cc3)o2)cc1,9.2µM*,u,u,44,9.2µM*
Cc1nn(C)c(C)c1CN(C)S(=O)(=O)c1ccc(F)cc1,u,-13%,u,28,21µM*

# Source: PubChem
